Results taken from ChEMBL document CHEMBL3988442, “University of Dundee, Small-Polar-MMV Screening Library” (2021).
Screen size: about 48,000 compounds; about 13,000 (27%) showed an effect of 50% or more. The list shows a part of the results.

Test system: Wolbachia pipientis
Assay: Anti-Wolbachia Cell-Based Screen
Type: functional
Set-up: scale not given: in the data most compounds retested in dose-response had high values
Details: 5 µM

| Compound | Percent Effect |
| --- | --- |
| Cc1cccc(-c2nc(C)nn2CN2CCN(S(C)(=O)=O)CC2)c1 | -9.044% |
| Cn1cccc1CN1CCC2(CCCN(C(=O)Cc3cccnc3)C2)C1 (stereo not drawn) | 5.928% |
| Cc1sc2c(C3CCNCC3)nc(Nc3cccc(F)c3)n2c1C.Cl | 83.53% |
| Cc1cc(C(F)(F)F)cc(=O)n1CCn1cc(Cl)cn1 | -6.58% |
| O=C(Nc1ccc(N2CCCC2)nc1)N1CCc2ccccc2C1 | 28.26% |
| CCNC(=O)C1(Cc2cc(-c3ccccc3)no2)CCCN(C(C)=O)C1 (stereo not drawn) | 105.3% |
| COC(=O)CCC(=O)N1CCC2(CN(Cc3ccccc3)C2)C1 | 108.2% |
| COCCNC(=O)N1CCC(NC(C)C)CC1 | 8.533% |
| CC(CC#N)N(C)Cc1ccccc1F (stereo not drawn) | 11.31% |
| O=C(CCCOc1ccccc1Cl)N1CCCC(n2cncn2)C1 (stereo not drawn) | 20.25% |
| CC(C)CS(=O)(=O)N1CCC2(CN(c3cccc(F)c3)C(=O)CN2C)C1.O=C(O)C(F)(F)F (stereo not drawn) | 10.41% |
| COc1ccccc1OC1(C(=O)O)CCN(c2nccnc2C)CC1 | -2.671% |
| CNC(=O)Cc1ccc(NC(=O)NCc2nc(C)sc2C)cc1 | 5.733% |
| COCCN1CCC(NC(=O)C(C)C)CC1 | -12.29% |
| Cc1nc(NCCc2noc(C3CCCO3)n2)c2sccc2n1 (stereo not drawn) | 194.7% |
| CC(C)N(C)C(=O)CN1C(=O)OC[C@@H]1c1ccccc1 | -15.23% |
| Cc1nc(-c2cccc(C(=O)O)c2)cc(C2CCN(C(C)C)C2)n1 (stereo not drawn) | -0.6305% |
| CNC(=O)Cc1nc(CNc2ccc(SC)c(F)c2)cs1 | 0.08952% |
| CCN1CCCC(C)(C(=O)NCc2nnnn2-c2ccccc2)C1 (stereo not drawn) | 65.9% |
| CC(C)Oc1ncnc2c1CCN(Cc1ccc(F)cc1)CC2.O=C(O)C(F)(F)F | 2.897% |
| CCN1CCCc2cc(CN3CCc4c(nc(C)[nH]c4=O)C3)ccc21 | 149.4% |
| CC1COCCN1Cc1nc(-c2cccc(Br)c2)no1 (stereo not drawn) | 7.569% |
| CCCN1CCN(C(=O)Cn2nc(C(F)(F)F)c(Br)c2C2CC2)CC1 | 112.9% |
| CN1CCN(Cc2ccccc2CNC(=O)c2ccc(Cl)cc2F)CC1 | -10.17% |
| COCCN1CCc2cc(C(=O)NC(C)C)c(NCC3CC3)nc2CC1.O=C(O)C(F)(F)F.O=C(O)C(F)(F)F | 103.7% |

| Compound | Percent Effect |
| --- | --- |
| CCc1ccc(C(=O)N2CCN(CCS(C)(=O)=O)CC2)o1 | -5.31% |
| CC(=O)N1CCc2[nH]nc(C(=O)N3CCOCC3)c2C1 | -13.35% |
| O=C(NCC1CC1)C1CN(C(=O)c2ccncc2)CC12CCOCC2 (stereo not drawn) | -0.9426% |
| CCS(=O)(=O)Cc1ccn(-c2cccc(F)c2)n1 | -0.3225% |
| Cc1cc(C2CCCN2C(=O)CN2C(=O)OC(C)(C)C2=O)on1 (stereo not drawn) | 91.01% |
| Cc1nc(CN2CCCCC2CCc2cccs2)co1 (stereo not drawn) | 96.55% |
| O=C(c1ccco1)N1Cc2nccn2CC(Cn2ncccc2=O)C1 (stereo not drawn) | 108.6% |
| O=C(c1cccc(O)c1)N1C[C@@H](CN2CCCCC2)[C@@H](CO)C1 | 36.38% |
| CCc1c(C(=O)NCC(=O)OCC2CC2)cnn1-c1ccc(C)cc1 | -8.085% |
| O=C(CN1CC(n2cccn2)C1)NCCc1ccc(F)cc1 | 97.63% |
| Cc1cnc(N2CCO[C@@H]3CC(COCc4cccnc4)C[C@H]32)nc1.O=C(O)C(F)(F)F.O=C(O)C(F)(F)F (stereo partly drawn) | 79.55% |
| CC(=O)N1CCCC1c1cc(N2CCN(C3CCCC3)CC2)cc(C)n1 (stereo not drawn) | 1.456% |
| COCCn1cc(NCc2cn(C)nc2-c2ccncc2)cn1 | 0.5012% |
| O=C(c1cccc(CNCC2CNc3ccnn3C2)c1)N1CCCC1 (stereo not drawn) | 2.865% |
| OC1(CN2CCCC2)COCCN(c2noc(-c3ccccc3)n2)C1 (stereo not drawn) | -20.3% |
| COCc1ccccc1CNc1cc(N2CCCC2CO)ncn1 (stereo not drawn) | 1.416% |
| O=C(O)C(F)(F)F.O=S(=O)(c1cccs1)N1CC[C@@H](O)[C@@H]1Cc1ccncc1 | 6.31% |
| C=C(C)COc1ccccc1CN1CCCC(C(=O)NCCCO)C1 (stereo not drawn) | 100.8% |
| Cc1nnnn1CCC(=O)N1CCC2(CCC(=O)N(CC3CC3)C2)CC1 | 115.6% |
| COCc1nc2cc(NCc3cc[nH]n3)ccc2o1 | -2.175% |
| Cc1cc(NC(=O)CN(C)C2CCCN(c3cccnn3)C2)on1 (stereo not drawn) | 99.52% |
| Clc1cc(CN2CCCC2Cn2cncn2)c2ncccc2c1 (stereo not drawn) | 9.576% |
| CCCN1C[C@H]2CC[C@@H]1CN(Cc1ccc(Cn3cccn3)cc1)C2 | -13.63% |
| O=C(c1ccc(O)nc1)N1CCC(Nc2cccnn2)CC1 | 95.42% |
| CCCc1nc(CN(CC)C(=O)c2onc3ccccc23)no1 | 89.45% |

| Compound | Percent Effect |
| --- | --- |
| CCc1nc(CN(C)C2CCN(CCc3ccccn3)C2)no1 (stereo not drawn) | 16.6% |
| Cc1ccc2nc(CN(C)Cc3ccc(C)o3)cc(=O)n2c1 | 4.444% |
| CCOc1ccc(C(=O)N2CCCC2c2c(C)nn(C)c2Cl)cn1 (stereo not drawn) | 128% |
| Cc1cc(N2CCN(C(=O)C(C)n3ccnc3C(C)C)CC2)cc(C)n1 (stereo not drawn) | 8.833% |
| Cc1nccn1CCCn1cncc1-c1ccc2c(c1)CCC(C)N2C.Cl (stereo not drawn) | 102.7% |
| COCCN1CCOCC2(CCCN(Cc3ccc(C)o3)C2)C1.O=C(O)C(F)(F)F.O=C(O)C(F)(F)F (stereo not drawn) | 4.497% |
| CCn1cc2c(n1)CN(S(=O)(=O)c1ccc(C)cc1)CC2COC (stereo not drawn) | -1.212% |
| CCOCCn1nc(C)cc1C(=O)N1CCC2(CC1)[C@H](O)C[C@@H]2OCC | -36.55% |
| Cc1nc(C)c(C)c(NCCSc2ccccn2)n1 | -2.821% |
| O=C(c1cc(-n2cccn2)ccn1)N1CCOc2ccc(F)cc21 | 11.86% |
| CC(C)c1nc(/C=C/c2cnn(-c3ccc(Cl)cc3)c2)ncc1C(=O)O | -7.437% |
| CS(=O)(=O)CC1CCCN(c2ncnc3c2Cc2ccccc2OC3)C1 (stereo not drawn) | 8.787% |
| CN(CCCNC(=O)NCc1ccncc1)CC(F)(F)F | -10.78% |
| CC[C@H]1COCCN1C(=O)c1cnc(N2CCN(C)CC2)nc1C | -29.22% |
| O=C(C1CCC1)N1CCC2(COCc3cnc(N4CCOCC4)nc32)C1 (stereo not drawn) | -15.94% |
| O=C(c1ncc[nH]1)N1CCC(n2cc(-c3cccc(Cl)c3)nn2)CC1 | -7.325% |
| COCCN1CCCC12CCN(Cc1cncn1C)CC2.O=C(O)C(F)(F)F.O=C(O)C(F)(F)F | -4.301% |
| Cn1ccc(C(=O)NC2CCC23CCN(C(=O)c2ccccn2)CC3)c1 (stereo not drawn) | -6.667% |
| FC(F)(F)CCc1ccnc(N2CCN(Cc3ccncc3)CC2)n1 | -2.758% |
| CC(=O)NCc1ccc(C(=O)N2CCCc3c(F)ccc(C)c32)cc1 | -14.03% |
| Cc1nn(C)c2ncc(NC(=O)N(C)Cc3cc(Cl)cn3C)cc12 | -3.854% |
| CC(c1ccc(F)c(F)c1)N1CCN(Cc2nccn2C)CC1 (stereo not drawn) | -0.152% |
| COc1ccc(CCNC(=O)C2CCC(Cn3cnnn3)CC2)cc1 (stereo not drawn) | -2.407% |
| CN(Cc1ccc(C#N)cc1)C(=O)c1ccnc(OC2CCC2)c1 | -4.84% |
| Cc1ccc(C(=O)N2CC(c3cccnc3)C2)cc1N1CCNC1=O | -5.741% |

| Compound | Percent Effect |
| --- | --- |
| Cn1cc(-c2cc(-c3cnn(C)c3)n(CC(=O)NC3CC3)n2)cn1 | 98.73% |
| Cc1nc(-c2ccco2)ccc1C(=O)N1CCCC1Cn1cccn1 (stereo not drawn) | -3.884% |
| CC(=O)N1CCN(CCNS(=O)(=O)c2cccc(F)c2)CC1 | 146.4% |
| Cc1cc(F)ccc1-n1cc(O)c(C(=O)NCC[S+](C)[O-])n1 (stereo not drawn) | 102.5% |
| Cc1oncc1C(=O)N1CC[C@H]2[C@@H]1CCC(=O)N2c1cccnc1.O=C(O)C(F)(F)F | -37.57% |
| O=C(C1CCOCC1)N1CCO[C@H]2[C@H](Oc3ccccn3)CC[C@@H]21.O=C(O)C(F)(F)F | -40.04% |
| N[C@H]1CN(C(=O)Cc2cc(F)cc(Cl)c2)C[C@@H]1C1CC1 | -8.09% |
| CC(C)(CNc1ccccc1S(=O)(=O)C(F)F)N1CCOCC1 | 14.98% |
| CC(=O)NCCNc1cc(C)nc2cc(C)nn12 | -17.81% |
| CC1(c2ccccc2)CCCN(Cc2cncn2C2CCCC2)C1 (stereo not drawn) | -2.034% |
| CCOC(=O)[C@]12CCCN(Cc3nccs3)C[C@H]1CN(CCN(C)C)C2.O=C(O)C(F)(F)F.O=C(O)C(F)(F)F.O=C(O)C(F)(F)F | 8.148% |
| CN(C)CCN1CCC2(CC1)CN(Cc1cccnc1)C(=O)CO2.O=C(O)C(F)(F)F.O=C(O)C(F)(F)F.O=C(O)C(F)(F)F | 106.6% |
| COCCN(CCOC)C(=O)c1ccn(-c2ccc3ccccn23)n1 | 3.271% |
| COC(=O)c1sccc1S(=O)(=O)N1CCC(Oc2ncccc2Cl)CC1 | 25.07% |
| c1ccc(-c2noc(CN3CCOC(Cn4cccn4)C3)n2)nc1 (stereo not drawn) | 10.47% |
| Cc1ccc(CNC2(Cc3cc(-c4ccc(F)cc4)on3)COC2)o1 | -24.42% |
| O=C(O)C(F)(F)F.O=C(O)C(F)(F)F.O=C(O)C(F)(F)F.c1cncc(COCC2CN(Cc3cccnc3)Cc3ccnn3C2)c1 (stereo not drawn) | 11.05% |
| O=C1CCOC[C@]2(CN(Cc3ccccc3)C[C@H]2c2ccccc2F)N1 | 94.73% |
| CC(C)NC(=O)C1CN(C(=O)Nc2ccccc2)CC12CCOCC2 (stereo not drawn) | 0.6544% |
| O=C(CS(=O)(=O)Cc1ccc(F)cc1)NC1CCCCNC1=O (stereo not drawn) | 104.6% |
| CC(C)OCc1ccccc1CNC(=O)C(C)(C)C | 99.75% |
| CCC1CCCCN1Cc1nc2c(cnn2C)c(=O)[nH]1 (stereo not drawn) | 107.5% |
| c1ccc2c(c1)CC(n1ccnc1-c1cc3n(n1)CCNC3)CO2 (stereo not drawn) | 0.8243% |
